MBNL1-CUG inh: blocks human MBNL1 binding to CUG repeat RNA | 0.036% of 280,000 active | TR-FRET MBNL1-His/biotin-(CUG)12 binding, 665/545 ratio | AID 2675 | Potency, µM (top dose mostly 57.5 µM), for the others: at the highest dose activity change, negative = inhibition, most hits filed as inhibitors | Q9NR56; active = well fitted inhibition curve with a large enough effect in the signal ratio, with a control signal flat, not every such curve was filed as active; inconclusive = small, poorly fitted or top-dose-only effect, or effect the other way, or a change in a side signal; inactive = no such curve, though single readings can be large or run the other way; the % refers to the signal ratio; also: % is scaled to controls: 0 for no effect and ±100 for the full control effect
Target sequence (Q9NR56 whole entry, looked up): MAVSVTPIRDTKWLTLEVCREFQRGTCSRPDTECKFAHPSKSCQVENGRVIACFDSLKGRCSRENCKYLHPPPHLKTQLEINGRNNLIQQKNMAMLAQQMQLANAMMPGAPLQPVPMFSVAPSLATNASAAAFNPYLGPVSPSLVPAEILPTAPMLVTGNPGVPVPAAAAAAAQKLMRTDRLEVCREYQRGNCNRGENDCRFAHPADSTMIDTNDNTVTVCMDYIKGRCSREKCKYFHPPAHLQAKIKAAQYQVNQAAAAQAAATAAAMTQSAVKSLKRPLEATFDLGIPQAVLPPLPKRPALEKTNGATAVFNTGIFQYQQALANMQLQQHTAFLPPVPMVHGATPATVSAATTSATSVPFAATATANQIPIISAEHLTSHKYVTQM
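Inhibition of protein-RNA binding appears as loss of TR-FRET between terbium anti-His antibody on MBNL1-His and streptavidin-XL665 on biotin-(CUG)12. Activity is normalized to buffer-only and uninhibited-complex controls.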
aSyn rescue: rescues yeast growth from alpha-synuclein toxicity; Yeast expressing alpha-synuclein, growth rescue, BacTiter-Glo, 24 h; Potency, µM (top dose mostly 46.1 µM), for the others: top-dose growth rescue (activation), most hits filed as activators; 0.14% of 370,000 active; AID 652106; also: % of control where 0% means no effect; nearly all actives have a fitted effect of over 65% in size
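Readout is rescue of growth in alpha-synuclein-expressing yeast, so inhibitors of toxicity appear as activators. Growth after 24 hr at 30 deg C in galactose medium is quantified by luminescence.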
FUS suppressor: FUS proteinopathy suppression in yeast; 0.24% of 390,000 active; AID 1347120; Potency, µM (doses to about 76.6 µM), usual class: activators; S. cerevisiae FUS-expressing, growth rescue, OD600, 24 h;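 also: plate controls were DMSO vehicle for no effect and reference control for full effect; nearly all actives have a fitted effect of over 55% in size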
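Absorbance at 600 nm, taken 24hr after compound addition, measured rescue of FUS-yeast growth at 30C. Induction used 2% galactose with seeding at OD 0.005. Controls: CP55940 from 92uM final, DMSO only.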
Abeta yeast res: A-beta toxicity reversal in yeast. AID 1347071. Potency, µM (highest dose often 46.1 µM), most hits filed as activators. 0.063% of 410,000 active. yeast expressing A-beta42, growth rescue, OD600, 48 h; response scale: 0% DMSO, 100% iron-clioquinol control; also: nearly all actives have a fitted effect of over 55% in size
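Growth rescue measured by 600 nm absorbance after 48 h yeast culture at 30 C with compound. Values normalized between DMSO and an equimolar ferric chloride plus clioquinol control.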
GRP78 ERSR act: inducers of ER stress response in human glioma cells. 0.02% of 420,000 active. U87-MG GRP78 promoter luciferase reporter, 16 h. Potency, µM, inactives show at the top dose activation, usual class: activators; also: series mostly up to about 76 µM; % of control where 0% means no effect; nearly all actives have a fitted effect of over 35% in size
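ERSR induction read as luciferase luminescence (Bright-Glo, 10 min at room temperature) in stably transfected human U87-MG glioma cells exposed to compounds for 16 h, using GRP78 as sensor.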
TDP43 rescue: rescues yeast growth from TDP-43 toxicity; AID 652104; TDP-43 expressing yeast growth rescue, BacTiter-Glo, 24 h; 1.8% of 410,000 active; Potency, µM (highest dose often 46.1 µM), for inactives: at the highest dose growth rescue (activation), actives largely listed as activators; also: % of control where 0% means no effect; nearly all actives have a fitted effect of over 50% in size
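Cell-based yeast growth screen: TDP-43 expression induced in galactose, inoculum OD600=0.02 after raffinose pregrowth to mid-log. Read-out BacTiter-Glo luminescence at 24 hr, 30 deg C; inhibition of toxicity seen as signal increase.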
* = called active by the depositor; i = inactive; u = inconclusive; x = no result shown. In the library only some 2% were active in any assay of this set; here they are far more common. Unless noted, calls follow the shape of the dose curve; as a rule, active = well fitted curve in the direction sought with a large enough effect; inconclusive = small, poorly fitted or top-dose-only effect, or another doubt; inactive = no such curve, though single readings can be large; an effect the other way counts as inactive or inconclusive. Potency is read from the fitted curve at half-maximal effect.

SMILES	MBNL1-CUG inh	aSyn rescue	FUS suppressor	Abeta yeast res	GRP78 ERSR act	TDP43 rescue
CCSc1ccc(-c2cc(NC=O)c3ncc(-c4cccc(C(=O)N(C)C)c4)n3c2)cc1	x	6%	25µM*	i	u	5%
C=CCc1ccccc1OCC(O)CNC1CCCC1 (configuration not stated)	-4%	16%	i	i	-6%	9%
CCn1nc(C)c2c(-c3ccccc3)cc(=O)n(C(C)C(=O)Nc3cc(C)ccc3C)c21 (configuration not stated)	x	x	i	i	0%	4%
c1ccc(-c2csc(Nc3ccc4c(c3)OCO4)n2)cc1	x	-1%	i	i	-5%	14µM*
Cc1ccc(Cn2ccnc2SCC(=O)NCc2ccccc2Cl)cc1	x	x	i	i	-2%	11µM*
Cc1ccc2onc(CNC(=O)N3CCN(c4cccc(C)c4C)CC3)c2c1	x	x	u	i	-2%	20µM*
COc1cc2c(cc1OC)C(c1ccc(Cl)cc1)N(c1ccc(C)c(F)c1)C(=O)C2 (configuration not stated)	x	x	u	i	-5%	35µM*
Cc1ccc(S(=O)(=O)N2[C@@H](c3ccc(F)cc3)C(C(=O)O)=CC[C@H]2c2cccc(Cl)c2)cc1	x	0%	i	i	-1%	22µM*
Cc1cc(O)c(NC(=O)c2cc([N+](=O)[O-])ccc2Cl)cc1C	u	-3%	i	i	2%	14µM*
CC(NS(=O)(=O)OCC(Cl)(Cl)Cl)c1ccc(Br)cc1 (configuration not stated)	-8%	-1%	i	i	-5%	35µM*
O=C(Nc1ccc2c(c1)OCCO2)C(C1CC1)n1c(=O)c(-c2ccco2)nc2ccccc21 (configuration not stated)	x	9%	i	i	x	u
Cc1ccc(O)c(N=CC2=C(O)c3ccccc3C2=O)c1	u	1%	u	i	32µM*	1%
CC(=O)c1ccc(Oc2ccc(C(C)=O)cc2)cc1	8%	0%	i	i	-3%	22µM*
CC(C)C[C@H]1CNC(=S)N1C[C@H]1CCCN1C[C@H](Cc1ccccc1)N1C[C@H](CC(C)C)N(CCc2ccccc2)C1=S	x	-46%	25µM*	u	-1%	u
C[n+]1ccnc2ccccc21	x	-7%	x	x	-11%	x
CCCCOc1ccc(-c2nnc(-c3ccncc3)o2)cc1	7%	-6%	i	i	-9%	20µM*
C[C@@H](/C=C/C(=O)OC(C)(C)C)Sc1ccc(C(C)(C)C)cc1	x	x	i	x	x	x
Cc1c(C(=O)NC2CCCCC2)sc2ncnc(NCCN(C)C)c12	x	x	x	x	-3%	x
COc1ccccc1OCC(=O)/C=C1/N(C)c2ccccc2C1(C)C	-2%	1%	i	i	-1%	14µM*
O=C(Nc1cccnc1)c1ccc(COc2ccccc2Cl)o1	3%	-2%	i	u	-2%	u
COc1ccc(CN2C(=O)COc3ccccc32)cc1	-8%	0%	i	i	-2%	u
Cc1nnsc1C(=O)NCC1Cc2cccc(-c3ncccn3)c2O1 (configuration not stated)	x	x	x	x	-3%	x
Cc1cc(-n2c(=O)[nH]c(=O)n(C)c2=O)ccc1Oc1ccc(S(=O)(=O)C(F)(F)F)cc1	x	x	x	x	-4%	x
COc1ccc(-c2noc(CSc3nnc(Cc4ccccc4)n3-c3cccc(C)c3)n2)cc1	x	x	u	i	0%	3%

From PubChem BioAssay
